This note sets out measurements from PubChem BioAssay (EPA / NIEHS).

Each structure is given as a SMILES string. Active and inactive are the calls of the source. The calls were made as follows: active = hit-call score of the fitted dose curve at least 0.9, where 1 is the maximum; inactive = score below 0.9.

For orientation: AC50 means the concentration giving half of the maximal activity seen.

Read-out in this assay: NAD(P)H dehydrogenase [quinone] 1 (NQO1), NQO1 (gene 1728)
The assay is described as follows: LTEA_HepaRG_NQO1: Life Technologies and Expression Analysis (LTEA) Assay for NAD(P)H dehydrogenase [quinone] 1 (NQO1) using HepaRG (AID 2283526). Particulars: mRNA level, 48 h; actives raise or lower the signal. The method, then:
LTEA_HepaRG is a cell based, multiplexed-readout assay that uses HepaRG, a human liver cell line, with measurements taken at 48 hours after chemical dosing on a 96-well plate.LTEA_HepaRG_NQO1 is one of 102 assay component(s) measured in the LTEA HepaRG cell culture assay. It is a marker of Diseases associated with NQO1 include Tardive Dyskinesia and Childhood Leukemia.Data from the assay component LTEA_HepaRG_NQO1 was analyzed into 1 endpoint. This assay endpoint, LTEA_HepaRG_NQO1, was analyzed with bidirectional fitting relative to DMSO as the negative control and baseline of activity. Using a type of inducible reporter, measures of mRNA induction for gain or loss-of-signal activity can be used to understand regulation of transcription factor activity. To generalize the intended target to other relatable targets, this assay endpoint is annotated to the oxidoreductase intended target family, where the subfamily is quinone-acceptor.
A total of 1060 chemcials from the ToxCast library were tested in eight-point concentration-response experiments. Cell culture and cytotoxicity assays were conducted at Thermo Fisher Scientific's Custom Services facility (Madison, WI). A single lot of human HepaRG cells (Thermo Fisher Scientific, Frederick, MD) was used for the cell culture experiments. 96-well format collagen type I coated plates of human HepaRG cells were prepared using established methods. Briefly, cryopreserved HepaRG cells were thawed, plated at a density of approximately 100,000 cells/well in HepaRG Thaw, Plate, and General Purpose media (HPRG770, Thermo Fisher Scientific), and incubated for 48 hours. 0.5% DMSO was selected as vehicle control to balance the requisite need of DMSO in HepaRG cultures to maintain differentiation (for example, baseline metabolism, proportions of hepatocytes vs. cholangiocytes), while enabling further hepatic receptor pathway activation (for example, PXR and CAR) in response to chemical exposure. 48 hours after plating, the culture medium was replaced with HepaRG Serum-Free Incudtion Media. Cells were exposed to each test chemical in duplicate and maintained in CO2 incubators for another 48 hours. Chemical plates were thawed to room temperature and 200x concentrations of treatment groups were prepared. 8-point conentration-reponse curves were made with the highest exposure at 100 uM, followed by half-log dilutions, all in 0.5% DMSO. Each test plate contained variouse controls, induction positive controls (1mM phenobarbital), cytotoxicity positive controls ([…] aflatoxin B1), vehicle controls (0.5% DMSO), and total lysis controls (0.5% DMSO). Cell morphology images were taken using an Essen IncuCyte FLR automated microscope, with six 96-well plates imaged in about 24 minutes. Images were captured and exported and JPEG files. Spent culture media was transfered to black-well plates for the LDH assay, and remaining media was sorted at -80 C for later use. Cells were treated with RLT buffer and frozen until shipped for gene expression analysis. Total RNA was isolated from the cell suspension in 75 uL of Buffer RLT (Qiagen, Germantown, MD 20874) by Quintiles/Expression Analysis (Durham, NC) using a custom isolation procedure. Total RNA from each plate well was transferred to a preamplification plate. Fluidigm's 96.96 Dynamic ArrayTM (Fluidigm, Amsterdam, the Netherlands) technology was used for gene expression analyses by quantitative reverse transcription polymerase chain reaction (qRT-PCR, performed by Quintiles/Expression Analysis, Durham, NC)89. Standard TaqManTM Assays (Applied Biosystems/ThermoFisher Scientific, Foster City, CA) were used to assess the expression of 93 genes selected based on their selectivity and sensitivity to important hepatic receptors known to be modulated by environmental chemicals; importance in human hepatocyte functionality; and hepatotoxicity. […]
As to `On1ccccc1=S`, the compound was called inactive. On the same count and under the same terms, then `COCCOCCOCCOC`, with “inactive”. In the case of `CCC(C)(C)C(=O)O[C@H]1C[C@@H](C)C=C2C=C[C@H](C)[C@H](CC[C@@H]3C[C@@H](O)CC(=O)O3)[C@H]21`, the outcome was inactive. Still for that read-out and setting: then `Cc1ccc(N)cc1O`, with “inactive”; and `CN(C)c1ccc(Cc2ccc(N(C)C)cc2)cc1`, with “inactive”; and `O=C(O)CC(O)C(=O)O` (stereo not given), with “inactive”. On the same count and under the same terms, for `CC[C@H](C)C(=O)O[C@H]1C[C@@H](C)C=C2C=C[C@H](C)[C@H](CC[C@@H]3C[C@@H](O)CC(=O)O3)[C@H]21` the value was “inactive”; for `CCOC(=O)COc1ccc2c(c1)CC(NCC(O)c1cccc(Cl)c1)CC2` (stereo not given), “inactive”.

As to `Cc1ccc(S(=O)(=O)O)cc1C`, the result was inactive.

For `CCNc1ccccc1`, the call was inactive. Still for that read-out and setting: for `COc1ccc2sc(C(=O)Nc3nnn[nH]3)c(OC(C)C)c2c1` the value was “inactive”; for `CC(C)=CCCC(C)CCO` (stereo not given), “inactive”.

As for `O=P(OC(CCl)CCl)(OC(CCl)CCl)OC(CCl)CCl`, the result was inactive. On the same count and under the same terms, then `CNCc1ccc(NC(=O)c2c[nH]c3c2C(=O)CCC3)cc1`, with “inactive”; and `COCCOc1cc2cc(C(=O)NC3CCN(C(C)C)CC3)n(CC(=O)Nc3ccc(Cl)cn3)c2cn1`, with “inactive”; and `C=CC(=C)CCC=C(C)C`, with “inactive”. As to `CCOC(=O)c1ccc(C2CCC(NC[C@H](O)COc3ccc(O)c(NS(C)(=O)=O)c3)CC2)cc1` (stereo not given in full), the outcome was inactive. Still for that read-out and setting: for `O=c1[nH]c2ccc(S(=O)CCN3CCC(Cc4ccc(F)cc4)CC3)cc2o1` (stereo not given) the value was “inactive”; for `O=C(O)CCN(C1(C(=O)NO)CCCC1)S(=O)(=O)c1ccc(Oc2ccc(F)cc2)cc1`, “inactive”; for `CC(O)CN(CCN(CC(C)O)CC(C)O)CC(C)O` (stereo not given), “inactive”. On the same count and under the same terms, then `CNS(=O)(=O)c1cc(C(=O)N2CCC(CCN3C4CCC3CC(n3c(C)nc5ccccc53)C4)(c3cccc(F)c3)CC2)c(Cl)cc1F` (stereo not given), with “inactive”.

Turning to `CC(=O)OC[C@H]1O[C@@](COC(C)=O)(O[C@H]2O[C@H](COC(C)=O)[C@@H](OC(C)=O)[C@H](OC(C)=O)[C@H]2OC(C)=O)[C@@H](OC(C)=O)[C@@H]1OC(C)=O`, the compound was classed as inactive. Still for that read-out and setting: then `Cc1c(-c2cccnc2)c2ccccc2n1CCCCC(=O)O`, with “inactive”. With `CCOc1cccc(-n2cc(C(=O)N3CCN(c4cc(C(=O)O)c5ccccc5c4)CC3)nc2-c2ccc(C)cc2)c1`, the AC50 was 78.4 µM (active). On to `Cc1ccc(O)cc1`, for which the call was inactive. `O=C(CCCCCCCCc1cccnc1)N1CCC(C=C(c2ccccc2)c2ccccc2)CC1`: the AC50 is 80 µM (active). With `Cc1ccc(C)c(O)c1`, the compound was classed as inactive.

For `CCCCCCCCCCCCCCCO`, the compound was classed as inactive.

For `CC(C)=CCC/C(C)=C/CO`, the call was inactive. Still for that read-out and setting: for `CC(C)CCCCCCOC(=O)c1ccc(C(=O)OCCCCCCC(C)C)c(C(=O)OCCCCCCC(C)C)c1` the value was “inactive”. `Clc1nc(Cl)c(Cl)c(Cl)c1Cl`: the outcome was inactive. `CCOCCOCCOCCO`: the call was inactive. The same measure, in the same setting: for `CCCCCCc1ccc(O)cc1O` the value was “inactive”. As for `Fc1ccccc1[C@@H](F)COC1CCC(Nc2ncnc3[nH]ncc23)CC1` (stereo not given in full), the AC50 is 26.5 µM (active). Turning to `Nc1nc2ncc(CNc3ccc(C(=O)N[C@@H](CCC(=O)O)C(=O)O)cc3)nc2c(=O)[nH]1`, the outcome was inactive. Still for that read-out and setting: for `CCCN(C1CCN(C(=O)C2CCNCC2)CC1)[C@@H]1CCc2ccc(OC)cc2C1` the value was “inactive”; for `Cc1[nH]cnc1C[C@H]1CCc2c(C)c3ccccc3n2C1=O`, “inactive”; for `O=C1CCCCCN1`, “inactive”. As for `O=C(O)c1cccc(N(Cc2cccnc2)c2ccc(OC(F)F)c(OC(F)F)c2)c1`, the call was inactive.

For `CCOCCO`, the call was inactive.
